4MU fluor – compounds fluorescent in 4-MU spectral region. compound autofluorescence, 340/450 nm, 4-MU equivalents; active compounds read high. max dye-equivalent concentration, M. 59,000 tested, 11% active; in the data active = max dye-equivalent concentration above about 10 nM; inconclusive = mostly about 1.1 nM to 9.6 nM
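Compounds in 100 mM Tris, pH 8.0, sat 15 min at room temperature before fluorescence was read at 340 nm excitation/450 nm emission; a per-plate six-point 4-MU standard curve converted signals to dye-equivalent concentration at each compound concentration.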
CRE Fsk mod – modulators of forskolin-stimulated CRE signaling in CHO cells | AID 662 | CHO CRE-bla reporter (cAMP response element driving beta-lactamase), forskolin EC10, beta-lactamase ratio | 71,000 tested, 2.5% active | Potency, µM (series often up to 38.2 µM), actives largely listed as activators; active = well fitted activation curve with a large enough effect in the signal ratio, with a control signal flat, not every such curve was filed as active; inconclusive = small, poorly fitted or top-dose-only effect, or effect the other way, or a change in a side signal; the % refers to the signal ratio
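CRE-bla CHO cells stimulated with EC10 NKH 477 (water-soluble forskolin) and compound titrations, 3 h at 37C; beta-lactamase read with CCF4 after 2 h at room temperature. Activity from 460/530 nm emission ratio, AC50 values for positive or negative modulation.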
AID923 – qHTS Assay for Allosteric/Competitive Inhibitors of Caspase-1: Spectroscopic Profiling in AFC Spectral Region; compound fluorescence, AFC spectral region (405/520 nm); Potency, µM (top dose mostly 57.5 µM), actives largely listed as activators; 75,000 tested, 1.1% active
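Baseline compound fluorescence (AFC region, 405 nm ex/520 nm em) taken from the intercept of kinetic reads with 50 nM caspase-1 and 5 uM Ac-WEHD-AFC; normalized to an on-plate AFC standard curve; compounds titrated up to 57 uM.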
HSD17B inhib – blocks hydroxysteroid 17-beta dehydrogenase activity | recombinant HSD17B10, NADH fluorescence kinetic | Potency, µM (series often up to 57.1 µM), usual class: inhibitors | 75,000 tested, 7.6% active | AID 893;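 note: the protocol describes HADH2 (HSD17B10) and not the HSD17B4 of the title; nearly all actives have a fitted effect of over 70% in size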
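20 nM HADH2, pH 9.0 Tris/Tween; cpd preinc 15 min RT; start w/ 1 mM NAD+ + 90 uM b-hydroxybutyryl-CoA; kinetic fluor ex360/em450 q30s x 4 min; delta last-first.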
A350 autofl – compounds fluorescent in Alexa 350 spectral region; Compound autofluorescence, 340/450 nm, Alexa 350 dye-equivalents; active compounds read high; max dye-equivalent concentration, M; 59,000 tested, 11% active; AID 590; in the data active = max dye-equivalent concentration above about 10 nM; inconclusive = mostly about 1.1 nM to 9.6 nM
HADH2 inh – inhibitors of human HADH2 dehydrogenase; Q99714; AID 886; Potency, µM (titrated, usually from 57.1 µM), most hits filed as inhibitors; 73,000 tested, 3.4% active; recombinant HADH2, NADH fluorescence, beta-hydroxybutyryl-CoA; note: nearly all actives have a fitted effect of over 60% in size
Target sequence (Q99714 whole entry, looked up, one chain of several): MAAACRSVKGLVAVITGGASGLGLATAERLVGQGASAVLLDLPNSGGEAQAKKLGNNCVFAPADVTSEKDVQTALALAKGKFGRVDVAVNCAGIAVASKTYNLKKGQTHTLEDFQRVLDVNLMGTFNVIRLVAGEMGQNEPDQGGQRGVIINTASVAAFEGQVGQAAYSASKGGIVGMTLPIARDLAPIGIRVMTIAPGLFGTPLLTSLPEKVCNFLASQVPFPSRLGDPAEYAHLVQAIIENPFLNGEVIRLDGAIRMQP
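His-tagged recombinant enzyme from E. coli, 20 nM, preincubated 15 min RT with compound; reaction started with 1 mM NAD+ and 90 uM beta-hydroxybutyryl-CoA in 100 mM Tris-HCl pH 9.0. NADH fluorescence (ex 360/em 450) read over 4 min; last-minus-first difference.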
Numbers stand for hits; . = inactive; ? = inconclusive; / = no result given; ! = not confirmed by another sample; [ ] = dose if it differs, or a comment. Compounds with a hit are over-represented: about 14% of the library has one in this group of screens. Unless noted, calls come from the whole dose curve; as a rule, active = well fitted curve in the direction sought with a large enough effect; inconclusive = small, poorly fitted or top-dose-only effect, or another doubt; inactive = no such curve, though single readings can be large; an effect the other way counts as inactive or inconclusive.

SMILES	4MU fluor	CRE Fsk mod	AID923	HSD17B inhib	A350 autofl	HADH2 inh
Clc1cccc(Cl)c1Cn1cnc2c(N3CCCCCC3)ncnc21	?	2µM	.	.	?	.
COCCNC(=O)[C@H](C)/C=C(\c1cccnc1)C(NC(=O)OCc1ccccc1)c1ccc(C(=O)OC)cc1 (stereo partly specified)	/	.	.	.	/	.
COc1ccccc1Nc1nnc(SCC(=O)N2CCCC2)s1	.	.	.	.	.	.
Cc1cccc(NC(=O)c2cnc3sccn3c2=O)c1	/	.	.	31.6µM	/	?
O=c1oc2ccc(Br)cc2cc1-c1nc2ccccc2o1	6.7e-08M	?	.	.	9.2e-08M	.
c1ccc2c(CSCc3cccc4ccccc34)cccc2c1	.	.[7.6 µM]	.[11.5 µM]	.[11.4 µM]	.	.[11.4 µM]
Cc1cccc2cc(C#N)c(SCC(=O)N3CCC(C)CC3)nc12	?	?	.	.	?	.
O=C(CC1Oc2ccc(Cl)cc2NC1=O)NC1CCCCCC1 (stereo unspecified)	/	.	.	.	/	.
CN[C@@H]1[C@H](O)[C@H](NC)[C@@H]2O[C@]3(O)C(=O)C[C@@H](C)O[C@H]3O[C@@H]2[C@H]1O	.	.	/	/	.	.
Cc1cccc(NC(=O)c2cnc3sccn3c2=O)c1C	/	.	.	?	/	.
CCCc1cc(N2CCN(c3ccccn3)CC2)n2nc(C)c(-c3ccccc3)c2n1	3.54e-07M	.	.	7.94µM	3.31e-07M	?
Cc1ccc(S(=O)(=O)N[C@H](CN)C(=O)O)cc1	.	.[7.6 µM]	.[11.5 µM]	.[11.4 µM]	.	.[11.4 µM]
CNC1CCC(c2ccc(Cl)c(Cl)c2)c2ccccc21 (stereo unspecified)	/	/	/	.	/	/
CCCC1c2c(ccc3ccccc23)Oc2ccc3ccccc3c21	.	.[7.6 µM]	.[11.5 µM]	.[11.4 µM]	.	.[11.4 µM]
COC(=O)c1c(C)n(-c2ccc(OC)cc2)c2ccc(O)cc12	.	.	.	20µM	.	?
CC(C)CCNC(=O)C(c1ccco1)N(Cc1ccc(F)cc1)C(=O)c1snc(C(N)=O)c1N (stereo unspecified)	7.7e-08M	.	.	25µM	7.1e-08M	.
Cc1cc(N2CCCCC2)n2nc(C)c(-c3ccccc3)c2n1	6.12e-08M	15.8µM	.	?	1.33e-08M	?
CC(=O)c1c(C)[nH]c(C(=O)OCn2nnc3ccccc3c2=O)c1C	.	?	.	.	.	.
CC(C)[C@@H](OCc1ccccc1)[C@H](C)CO/N=C1/[C@H]2OC2[C@@H](O)[C@H]2[C@H]1CCn1c(=O)n(-c3ccccc3)c(=O)n12 (stereo partly specified)	/	/	.[11.5 µM]	.[11.4 µM]	/	.[11.4 µM]
Cc1ccc2oc(=O)c3cc(C(=O)NCc4ccco4)sc3c2c1	/	?	.	25µM	/	.
CC1=C/C(=N/O)C([C@H]2C=C(C)CC(C)(C)[C@@H]2O)C(C)(C)C1 (stereo partly specified)	.	.[7.6 µM]	.[11.5 µM]	.[11.4 µM]	.	.[11.4 µM]
Cn1c(=O)c(C(=O)NCCO)c(O)c2ccccc21	.	?	.	.	?	.
Cc1cccc(NC(=O)c2cc(S(=O)(=O)NCc3ccco3)ccc2F)c1C	.	.	.	.	.	.
COc1ccc(-n2ncc3c(=O)n(CC(=O)OCc4ccccc4)cnc32)cc1	.	.	.	4µM	.	.
c1ccc(Cn2nnc3c(N4CCc5ccccc54)ncnc32)cc1	1.1e-06M	.	.	?	8.5e-07M	25µM
SMILES	4MU fluor	CRE Fsk mod	AID923	HSD17B inhib	A350 autofl	HADH2 inh
Cc1cc(C)n(-c2nc3ccccc3nc2N2CCCCCC2)n1	?	?	.	.	?	.
O=C(NCC1CCCO1)c1c(O)c2cccc3c2n(c1=O)CC3 (stereo unspecified)	2.1e-08M	.	.	.	2e-08M	.
Cc1ccc(-n2ncc3c(=O)n(CC(=O)N4CCCCCC4)cnc32)cc1	?	?	.	32µM	?	.
Cc1ccc(C2C(C(=O)c3sc(-c4ccccc4)nc3C)=C(O)C(=O)N2CCN(C)C)o1 (stereo unspecified)	.	.	.	.	.	.
Cc1nnc(OCc2nc3ccccc3n2C)c2ccccc12	/	2.5µM	.	.	/	.
O=c1c2[nH]c3ccccc3c2ncn1Cc1ccncc1	?	.	.	?	?	.
O=S1(=O)[C@H]([C@H]2CC3c4ccccc4C2c2ccccc23)[C@@H](N2CCCCC2)[C@@H]1c1ccccc1	.	.[7.6 µM]	.[11.5 µM]	.[11.4 µM]	.	.[11.4 µM]
c1ccc2c(c1)nc(-c1ccncc1)n1nnnc21	3.6e-08M	.	.	.	4.5e-08M	.
O=C(CSc1ncnc2c1oc1ccccc12)Nc1ccc2c(c1)OCCO2	.	?	.	.	.	.
Cc1cnc(CNc2cc(-c3ccccc3Cl)ncn2)cn1	.	.	.	.	.	.
O=C(COC(=O)c1ccncc1)NCc1ccccc1	.	.	.	.	.	.
CCCSc1ccc2nc(NC(=O)OC)[nH]c2c1	8.4e-08M!	7.9µM	.	.	9.5e-08M!	.
OCC(CO)(CBr)CBr	/	.	.	.	/	.
Cc1ccccc1CNc1ncnc2c1ncn2[C@@H]1O[C@@H](CO)[C@H](O)[C@@H]1O	.	.	.	.	.	.
C=CCOC(=O)COc1ccc2c(C)c(C)c(=O)oc2c1	/	?	.	25µM	/	.
Cc1cc(C)c(Cn2c(=O)n(CCCC(=O)NCc3ccco3)c(=O)c3ccccc32)c(C)c1	.	10µM	.	.	.	.
Cc1cccn2c(=O)c(/C=N/O)c(N3CCCCC3)nc12	1.3e-08M	.	.	.	1.5e-08M	.
CCCCn1c(SCN2C(=O)c3ccccc3C2=O)nc2cc(S(N)(=O)=O)ccc21	3.67e-08M	.	.	.	3.32e-08M	?
Nc1c(C(=O)NCCc2ccccc2)nnn1Cc1ccccc1	.	?	.	.	.	.
Cc1[nH]n2c(=O)cc(C(C)(C)C)nc2c1-c1ccccc1	.	.	.	25µM	.	?
Cc1ccc(-c2nnn(CC(=O)Nc3cccc4cccnc34)n2)o1	.	.	.	?	.	.
CC(=O)Nc1nc(-c2ccc(Br)s2)cs1	.	.	.	.	.	.
Cc1ccc(-n2nnc3c(=O)n(CC(=O)N4CCCC4)cnc32)cc1	.	?	.	.	.	.
ClCCl	/	.	.	.	/	.
CCn1c(SCC(=O)Nc2cc(NC(C)=O)ccc2OC)nnc1-c1cccnc1	?	.	.	.	1e-08M	.
SMILES	4MU fluor	CRE Fsk mod	AID923	HSD17B inhib	A350 autofl	HADH2 inh
CC1CCCC(NC(=O)c2ccc3c(=O)n(CC4CCCO4)c(=O)[nH]c3c2)C1C (stereo unspecified)	1.4e-08M	.	.	25µM	1.4e-08M	.
O=C(COc1ccccc1)N(Cc1cc2ccccc2[nH]c1=O)CC1CCCO1 (stereo unspecified)	.	.	.	.	.	.
COc1ccc(/C=C/C(=O)c2ccc(O)cc2O)cc1OC	/	/	.	.	/	/
CCn1c2ccccc2c2cc(N)ccc21	2.39e-07M	.	.	?	3.08e-07M	.
CCOC(=O)CCc1c(C)c2ccc(OCc3nn[nH]n3)cc2oc1=O	3.2e-08M	.	.	25µM	4e-08M	20µM
CCc1nc(NCc2ccco2)c2oc3ccccc3c2n1	.	4µM	.	.	.	.
COc1nc2ccccc2cc1-c1noc(-c2cccnc2)n1	3.65e-08M	?	.	.	4.33e-08M	.
